Consider 8 compounds from PubChem BioAssay (Tox21).

Test [1] is described as follows: qHTS assay to identify small molecule antagonists of the thyroid receptor (TR) signaling pathway - cell viability counter screen (AID 743064). Further: nearly all actives have a fitted effect of over 50% in size. The procedure, abridged: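 GH3.TRE-Luc cells, 4 h pre-plating; cpd + T3 1 nM final; 37 °C 23.5 h; CellTiter-Fluor 30 min; fluorescence read.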
Test [2] can be described thus: qHTS assay to identify small molecule antagonists of the thyroid receptor (TR) signaling pathway (AID 743065). Further: series mostly up to about 70 µM; nearly all actives have a fitted effect of over 55% in size. The procedure, abridged: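 GH3.TRE-Luc rat pituitary cells carrying two TR response elements driving luciferase were plated for 4 h, given compound plus 1 nM T3 (final), and incubated 23.5 h at 37 C. ONE-Glo luminescence measured reporter inhibition; CellTiter-Fluor fluorescence tracked cytotoxicity.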

The test system of test [3] is thyroid hormone receptor (rat, GH3 cells). Briefly: qHTS assay to identify small molecule agonists of the thyroid receptor (TR) signaling pathway (AID 743066; calls by dose curve). A general note: qHTS replaces the single test concentration by a dilution series.
The nature of test [4]: qHTS assay to identify small molecule antagonists of the estrogen receptor alpha (ER-alpha) signaling pathway - cell viability counter screen (AID 743074; calls by dose curve; further: nearly all actives have a fitted effect of over 45% in size).
Test [5] deals with Estrogen receptor (Homo sapiens) (UniProt P03372). In words: qHTS assay to identify small molecule agonists of the estrogen receptor alpha (ER-alpha) signaling pathway (AID 743075; calls by dose curve).
Test [6] has the same target. Briefly: qHTS assay to identify small molecule agonists of the estrogen receptor alpha (ER-alpha) signaling pathway using the BG1 cell line (AID 743079). Further: nearly all actives have a fitted effect of over 20% in size.
The nature of test [7]: qHTS assay to identify small molecule antagonists of the estrogen receptor alpha (ER-alpha) signaling pathway using the BG1 cell line (AID 743080; calls by dose curve;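 further: BG1 cells stimulated with 17beta-estradiol alongside compound; series mostly up to about 70 µM; nearly all actives have a fitted effect of over 25% in size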). The method in brief:
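Luciferase inhibition measured with ONE-Glo after 30 min at RT in BG1Luc4E2 cells given test compounds and 17beta-estradiol for 21.5 h at 37 C; CellTiter-Fluor viability read in the same wells beforehand.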

A short description of test [8]: qHTS assay to identify small molecule antagonists of the estrogen receptor alpha (ER-alpha) signaling pathway using the BG1 cell line - cell viability counter screen (AID 743081).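 Further: compound given together with 17beta-estradiol as the ER stimulus; series mostly up to about 70 µM; nearly all actives have a fitted effect of over 45% in size.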
A further test concerns the target Aromatase (Homo sapiens) (UniProt P11511). Briefly: qHTS assay to identify aromatase inhibitors (AID 743083). Further: series mostly up to about 70 µM; nearly all actives have a fitted effect of over 55% in size.
Test [9] is described as follows: qHTS assay to identify aromatase inhibitors - cell viability counter screen (AID 743084).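 Further: cells stimulated with testosterone during compound exposure; nearly all actives have a fitted effect of over 55% in size.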
The target of test [10] is Aryl hydrocarbon receptor (Homo sapiens) (UniProt P35869). Briefly: qHTS assay to identify small molecule that activate the aryl hydrocarbon receptor (AhR) signaling pathway (AID 743085). Further: nearly all actives have a fitted effect of over 15% in size. Further: potency means the concentration at half of the fitted maximal effect.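 On activation: HG2L7.5c1 human HepG2 liver cells with stably integrated DRE-driven firefly reporter; series mostly up to about 70 µM.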 The procedure, abridged: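 Luminescence read-out: ONE-Glo reagent, 30 min at room temperature, in HG2L7.5c1 HepG2 reporter cells treated 24 h at 37C. Viability was measured beforehand by CellTiter-Fluor fluorescence after 30 min at 37C.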

Test [11] can be described thus: qHTS assay to identify small molecule that activate the aryl hydrocarbon receptor (AhR) signaling pathway - cell viability counter screen (AID 743086).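 Further: HepG2 liver cells carrying the AhR DRE luciferase reporter; series mostly up to about 70 µM; nearly all actives have a fitted effect of over 45% in size.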 The procedure, abridged:
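HepG2-AhR-luc (HG2L7.5c1) cells, 4000/well, were preincubated 5 h at 37C, exposed to compound in qHTS format for 24 hr at 37C, then given CellTiter-Fluor for 30 min; viability was read as fluorescence in the reporter wells.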

For test [12], the target named is Peroxisome proliferator-activated receptor gamma (Homo sapiens) (UniProt P37231). In words: qHTS assay to identify small molecule agonists of the peroxisome proliferator-activated receptor gamma (PPARg) signaling pathway (AID 743094; active means well fitted activation curve with a large enough effect in the signal ratio in the repeat runs, not every such curve was filed as active; the % refers to the signal ratio). The procedure, abridged: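 Following 5 h plating at 37C, PPARg-bla HEK293H cells receive compound or DMSO for 17 h; fluorescence intensity is recorded after LiveBLAzer B/G loading for 1 h at room temperature.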

The target is the same in test [13]. In words: qHTS assay to identify small molecule antagonists of the peroxisome proliferator-activated receptor gamma (PPARg) signaling pathway (AID 743191; calls by dose curve; further: series mostly up to about 63 µM; nearly all actives have a fitted effect of over 30% in size). The procedure, abridged: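 GeneBLAzer PPARg UAS-bla HEK293H cells carrying a UAS-driven beta-lactamase reporter were plated at 3000 cells/well, preincubated 5 h at 37C, then given compound for 17 h at 37C; LiveBLAzer B/G FRET substrate was read after 1 h at room temperature.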

Test [14] in a line: qHTS assay to identify small molecule antagonists of the peroxisome proliferator-activated receptor gamma (PPARg) signaling pathway - cell viability counter screen (AID 743194). Further: nearly all actives have a fitted effect of over 55% in size. The procedure, abridged: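 PPARg-UAS-bla HEK293H cells were plated, rested 5 h at 37 C, then treated with compounds plus rosiglitazone (50 nM final) for 17 h at 37 C; viability was then read by CellTiter-Glo luminescence after 30 min at room temperature.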

A short description of test [15]: qHTS assay for small molecule agonists of the antioxidant response element (ARE) signaling pathway (AID 743202; active means well fitted activation curve with a large enough effect in the signal ratio in the repeat runs, not every such curve was filed as active; the % refers to the signal ratio). The procedure, abridged: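 Read-out: LiveBLAzer B/G FRET substrate fluorescence after 2 h at room temperature, following 16 h compound treatment at 37 C of HepG2 cells carrying an ARE-driven beta-lactamase reporter.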
Test [16] can be described thus: qHTS assay for small molecule activators of the heat shock response signaling pathway - cell viability counter screen (AID 743209). Further: nearly all actives have a fitted effect of over 50% in size. The method in brief: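 Counter screen for cytotoxicity in HeLa HSE-bla reporter cells. Treatment was 5 h at 37 C; viability was detected by luminescent ATP assay (CellTiter-Glo) in the same wells as the beta-lactamase read.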
The nature of test [17]: qHTS assay for small molecule activators of the heat shock response signaling pathway (AID 743210; active means well fitted activation curve with a large enough effect in the signal ratio in the repeat runs, with a control signal flat, not every such curve was filed as active; the % refers to the signal ratio; further: series mostly up to about 63 µM). The method in brief:
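HSE-bla HeLa cells (beta-lactamase reporter under heat shock response elements) were exposed to compounds for 5 h at 37 C, then loaded with LiveBLAzer B/G FRET substrate for 2.5 h at room temperature before fluorescence reading.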

Test [18] can be described thus: qHTS assay for small molecule agonists of the antioxidant response element (ARE) signaling pathway - cell viability counter screen (AID 743203; calls by dose curve; further: nearly all actives have a fitted effect of over 55% in size). The method in brief: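 Compounds in DMSO were pinned onto ARE-bla HepG2 cells plated 5 hrs earlier at 2,000 cells/well. Sixteen hours later at 37C/5% CO2, CellTiter-Glo was added and luminescence measured after 30 min at room temperature.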

Test [19] has as its target Estrogen receptor (Homo sapiens) (UniProt P03372). In words: qHTS assay to identify small molecule antagonists of the estrogen receptor alpha (ER-alpha) signaling pathway (AID 743069; active means well fitted curve in the direction sought with a large enough effect in the signal ratio in the repeat runs, not every such curve was filed as active; the % refers to the signal ratio). The procedure, abridged:
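HEK293 cells stably carrying an ER-alpha-UAS-bla beta-lactamase reporter were pre-cultured overnight in 2% charcoal-stripped FBS medium. Test compounds in DMSO were added together with 17beta-estradiol for 18 hr at 37C. Read-out was fluorescence after 2 hr with LiveBLAzer B/G FRET substrate at room temperature.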

“And” between values parts separate entries of the source, which are not always exact repeats. Identical values can stand only once. Inconclusive results are not listed. The source made the active and inactive calls. Unless noted, the call rests on the fitted dose curve; in most records, active means well fitted curve in the direction sought with a large enough effect in the repeat runs; inconclusive means weak or mixed curves; inactive means no such curve, though single readings can be large; an effect the other way counts as inactive or inconclusive.

Sequence of Estrogen receptor (Homo sapiens) (P03372 whole entry, looked up): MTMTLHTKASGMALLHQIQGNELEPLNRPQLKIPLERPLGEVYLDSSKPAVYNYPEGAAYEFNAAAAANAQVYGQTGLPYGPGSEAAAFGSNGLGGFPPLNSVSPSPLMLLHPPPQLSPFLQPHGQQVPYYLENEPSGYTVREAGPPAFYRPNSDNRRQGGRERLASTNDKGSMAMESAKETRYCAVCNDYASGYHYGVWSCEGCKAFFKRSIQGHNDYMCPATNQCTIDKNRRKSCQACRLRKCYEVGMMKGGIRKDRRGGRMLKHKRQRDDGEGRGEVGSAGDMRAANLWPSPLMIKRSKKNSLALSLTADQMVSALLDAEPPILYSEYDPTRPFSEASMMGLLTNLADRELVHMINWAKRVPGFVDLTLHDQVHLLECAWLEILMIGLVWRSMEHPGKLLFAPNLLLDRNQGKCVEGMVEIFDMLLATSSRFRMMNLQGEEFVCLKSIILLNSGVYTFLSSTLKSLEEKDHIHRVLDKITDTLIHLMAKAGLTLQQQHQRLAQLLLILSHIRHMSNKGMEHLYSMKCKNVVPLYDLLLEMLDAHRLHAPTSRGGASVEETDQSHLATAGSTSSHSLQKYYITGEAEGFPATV
Sequence of Aromatase (Homo sapiens) (P11511 whole entry, looked up): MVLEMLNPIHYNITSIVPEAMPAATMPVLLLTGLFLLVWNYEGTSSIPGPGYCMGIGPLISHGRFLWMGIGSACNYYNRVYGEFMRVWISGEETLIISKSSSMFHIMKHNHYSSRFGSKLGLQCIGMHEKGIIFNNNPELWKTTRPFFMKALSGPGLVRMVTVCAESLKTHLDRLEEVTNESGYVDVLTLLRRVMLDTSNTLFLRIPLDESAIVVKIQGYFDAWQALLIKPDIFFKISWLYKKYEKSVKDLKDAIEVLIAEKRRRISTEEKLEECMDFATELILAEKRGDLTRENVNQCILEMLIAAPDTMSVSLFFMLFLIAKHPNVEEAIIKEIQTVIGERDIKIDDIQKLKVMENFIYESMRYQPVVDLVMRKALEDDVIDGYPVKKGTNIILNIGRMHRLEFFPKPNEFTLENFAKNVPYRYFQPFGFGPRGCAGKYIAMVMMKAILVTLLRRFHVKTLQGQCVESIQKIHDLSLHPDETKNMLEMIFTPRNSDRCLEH
Sequence of Aryl hydrocarbon receptor (Homo sapiens) (P35869 whole entry, looked up): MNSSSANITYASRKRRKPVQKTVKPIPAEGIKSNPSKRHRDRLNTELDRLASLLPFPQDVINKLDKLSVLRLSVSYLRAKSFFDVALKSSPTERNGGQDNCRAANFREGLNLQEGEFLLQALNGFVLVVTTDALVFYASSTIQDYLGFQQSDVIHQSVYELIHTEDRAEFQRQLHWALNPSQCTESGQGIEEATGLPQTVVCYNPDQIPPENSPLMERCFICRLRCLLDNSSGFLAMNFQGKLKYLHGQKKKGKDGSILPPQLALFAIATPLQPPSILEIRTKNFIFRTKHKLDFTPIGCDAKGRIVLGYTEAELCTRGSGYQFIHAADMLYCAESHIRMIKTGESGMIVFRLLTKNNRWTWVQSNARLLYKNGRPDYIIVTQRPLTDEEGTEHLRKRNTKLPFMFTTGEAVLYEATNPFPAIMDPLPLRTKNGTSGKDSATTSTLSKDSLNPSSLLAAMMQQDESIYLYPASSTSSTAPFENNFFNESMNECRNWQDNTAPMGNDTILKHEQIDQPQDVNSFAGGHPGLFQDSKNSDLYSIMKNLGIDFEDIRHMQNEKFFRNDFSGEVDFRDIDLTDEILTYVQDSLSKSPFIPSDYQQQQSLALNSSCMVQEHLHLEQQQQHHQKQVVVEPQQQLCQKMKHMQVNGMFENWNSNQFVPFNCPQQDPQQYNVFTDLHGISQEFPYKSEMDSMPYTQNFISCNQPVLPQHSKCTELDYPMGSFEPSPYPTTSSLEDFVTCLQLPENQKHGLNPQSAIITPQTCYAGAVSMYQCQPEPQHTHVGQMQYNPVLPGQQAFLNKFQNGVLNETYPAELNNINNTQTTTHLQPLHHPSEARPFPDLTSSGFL
Sequence of Peroxisome proliferator-activated receptor gamma (Homo sapiens) (P37231 whole entry, looked up): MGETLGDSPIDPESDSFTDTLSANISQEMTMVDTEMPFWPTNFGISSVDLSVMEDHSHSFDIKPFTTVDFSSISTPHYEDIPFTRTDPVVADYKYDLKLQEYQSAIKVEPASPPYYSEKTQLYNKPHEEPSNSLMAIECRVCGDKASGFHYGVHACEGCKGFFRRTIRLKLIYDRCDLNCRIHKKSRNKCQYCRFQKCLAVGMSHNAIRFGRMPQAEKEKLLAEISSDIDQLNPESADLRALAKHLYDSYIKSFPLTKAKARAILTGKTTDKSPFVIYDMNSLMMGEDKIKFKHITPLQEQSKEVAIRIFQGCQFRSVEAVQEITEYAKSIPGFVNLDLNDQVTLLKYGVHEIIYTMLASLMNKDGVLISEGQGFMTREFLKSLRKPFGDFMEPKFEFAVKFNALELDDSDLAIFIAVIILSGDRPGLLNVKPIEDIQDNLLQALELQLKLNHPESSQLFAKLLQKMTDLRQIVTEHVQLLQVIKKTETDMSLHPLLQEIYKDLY

For the compound `Cc1ccc2ncccc2c1`, the Potency entry (in test [1]; in test [2]; in test [5]; in test [6]; in test [8]; with Aromatase (Homo sapiens)) was “inactive” throughout. The Potency result in test [9], in test [10], in test [11] and in test [15] was “inactive” in each case. The call in test [3], in test [4], in test [7], in [12], in [13] and in [14] was inactive. Also, the compound was classed as inactive in test [16] and in [17].

Turning to `Cc1ccc([N+](=O)[O-])cc1S(=O)(=O)O`, the Potency entry (in [1]; in [2]; in [5]; in [6]; in [8]; with Aromatase (Homo sapiens)) was “inactive” each time. Further, the Potency entry in test [9], in test [10], in test [11], in test [15] and in test [18] was “inactive” each time. The compound was classed as inactive in test [3], in test [4], in test [7], in [12], in test [13] and in test [14]. The call in [16] and in test [17] was inactive.

`O=C1CCCC1`: the Potency result in test [1], in test [2], in test [19], in test [5], in test [6] and in [8] was “inactive” throughout. Also, the Potency entry (in the test with Aromatase (Homo sapiens); in [9]; in [10]; in test [11]; in test [15]; in [18]) was “inactive” throughout. Besides, the compound was called inactive in test [3], in [4], in test [7], in test [12], in test [13] and in test [14]. The result in test [16] and in [17] was inactive.

Take `CC(CCO)CC(C)(C)C` (stereo not given): the Potency entry in test [1], in test [2], in [19], in test [5], in test [6] and in [8] was “inactive” throughout. In addition, the Potency result (in the test with Aromatase (Homo sapiens); in [9]; in [10]; in [11]; in [15]; in test [18]) was “inactive” each time. For the same compound, the outcome in [3], in test [4], in test [7], in [12], in [14] and in [16] was inactive. The compound was called inactive in test [17].

For `Nc1ccc(Cl)c(N)c1`, the Potency result (in test [1]; in [2]; in test [5]; in [6]; in test [8]; with Aromatase (Homo sapiens)) was “inactive” throughout. Further, the Potency entry in test [9] and in [11] was “inactive” throughout. The compound was classed as inactive in test [3], in [4], in test [7], in test [14], in test [16] and in [17]. In addition, the Potency in test [10] is 19.4 µM (active) and 7.7 µM (active).

Consider `CC(C)c1cccc(C(C)C)c1`, for which the Potency result in test [1], in test [2], in test [19], in [5], in [6] and in test [8] was “inactive” throughout. Besides, the Potency result (in the test with Aromatase (Homo sapiens); in test [9]; in test [10]; in test [11]; in test [15]) was “inactive” each time. The compound was classed as inactive in [3], in [4], in [7], in [12], in test [13] and in test [14]. Besides, the result in test [16] and in test [17] was inactive.

For the compound `CCCCCCCO`, the Potency result in test [1], in test [2], in test [19], in test [5], in [6] and in [8] was “inactive” in each case. In addition, the Potency entry (in the test with Aromatase (Homo sapiens); in test [9]; in test [10]; in test [11]; in [15]) was “inactive” throughout. The compound was classed as inactive in test [3], in test [4], in test [7], in [12], in test [14] and in test [16]. Besides, the result in [17] was inactive.

With `CCCCCC(=O)O`, the Potency result (in [1]; in test [2]; in test [5]; in test [6]; in test [8]; with Aromatase (Homo sapiens)) was “inactive” each time. In addition, the Potency entry in test [9], in test [10], in test [11] and in test [15] was “inactive” each time. Further, the outcome in [3], in [4], in [7], in test [12], in test [14] and in test [16] was inactive. Also, in [17], the compound was called inactive.
